DAGLB inh – diacylglycerol lipase beta (human) inhibition; Q8NCG7; HEK293T DAGLB membrane lysate, EnzChek fluorogenic substrate; inhibition, % at 5.17 µM; 0.059% of 340,000 active; AID 504411; in the data active = inhibition above about 34%;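 note: 0% = enzyme with vehicle and 100% = wells lacking enzyme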
Target sequence (Q8NCG7 whole entry, looked up): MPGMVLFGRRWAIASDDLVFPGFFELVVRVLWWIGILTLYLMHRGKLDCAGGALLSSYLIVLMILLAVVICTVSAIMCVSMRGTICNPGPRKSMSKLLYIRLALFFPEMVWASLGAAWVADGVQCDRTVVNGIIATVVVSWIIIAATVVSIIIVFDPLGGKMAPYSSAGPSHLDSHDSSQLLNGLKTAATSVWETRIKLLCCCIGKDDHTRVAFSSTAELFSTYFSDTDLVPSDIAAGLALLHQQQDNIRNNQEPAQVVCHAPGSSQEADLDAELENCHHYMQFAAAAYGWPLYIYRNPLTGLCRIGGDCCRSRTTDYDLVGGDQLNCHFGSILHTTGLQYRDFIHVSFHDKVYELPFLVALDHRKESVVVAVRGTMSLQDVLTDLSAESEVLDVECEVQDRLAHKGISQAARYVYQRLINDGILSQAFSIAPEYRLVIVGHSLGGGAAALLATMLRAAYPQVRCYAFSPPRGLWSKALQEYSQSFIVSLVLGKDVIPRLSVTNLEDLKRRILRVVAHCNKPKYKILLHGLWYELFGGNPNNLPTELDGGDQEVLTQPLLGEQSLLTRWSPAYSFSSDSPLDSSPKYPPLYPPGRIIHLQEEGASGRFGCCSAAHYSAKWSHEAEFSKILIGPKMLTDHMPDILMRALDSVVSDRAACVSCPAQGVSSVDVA
NadD inh – inhibitors of Staphylococcus aureus NadD. 0.78% of 360,000 active. purified NadD enzyme, colorimetric absorbance read-out. inhibition, % at 20 µM; in the data active = inhibition above about 26%
rCAG binder – r(CAG) repeat RNA binding; TO-PRO-1 dye displacement fluorescence; inhibition, % at 3 µM; 1.3% of 370,000 active;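 active = inhibition above the plate cutoff, the mean of all test compounds on that plate plus 3 SD, cut at about 35% in these data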;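 note: 0% = DMSO alone and 100% = 100 µM mitoxantrone as full dye displacement; higher means more dye released from RNA so lower well fluorescence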
bovine MsrA act – activators of bovine methionine sulfoxide reductase A; purified bovine MsrA, absorbance read-out; activation, % at 10.6 µM; 0.3% of 360,000 active; in the data active = activation above about 7.5%;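 note: 0% = vehicle and 100% = reference activator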
MsrA inh – inhibitors of bovine MsrA; purified bovine MsrA, absorbance read-out; inhibition, % at 15.5 µM; 0.75% of 360,000 active; in the data active = inhibition above about 4.5%;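 note: 0% = vehicle wells with enzyme and 100% = reference inhibitor wells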
DSG3 Ab inh – human desmoglein-3 autoantibody binding inhibition; P32926; DSG3-coupled beads, scFv-anti-DSG3-GFP binding, flow cytometry; stronger effect = lower value; binding (percent of control), % at 10 µM; 0.48% of 310,000 active; AID 588358;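 active = binding more than 3 SD below its plate's average and above zero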;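 note: hits lower antibody fragment binding to DSG3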
rCAG bind conf – r(CAG) RNA repeat binding, confirmation | TO-PRO-1 dye displacement fluorescence | AID 652065 | 70% of 4,300 active | shares compounds with rCAG binder | inhibition, % at 3 µM;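 active = inhibition above a per-plate cutoff, the mean inhibition of sample wells plus 3 SD, cut at about 35% in these data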;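 note: loss of TO-PRO-1 fluorescence as compound displaces dye from 1x1 AA loop RNA; 0% = DMSO only wells and 100% = 100 µM mitoxantrone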
dCAG dye counter – DNA CAG dye complex inhibition counter-screen. shares compounds with rCAG binder. d(CAG) DNA oligo TO-PRO-1 dye displacement, fluorescence. inhibition, % at 3 µM. 94% of 4,300 active;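 active = inhibition above its plate's cutoff, the mean test-well inhibition plus 3 SD, cut at about 4.8% in these data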;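 note: 0% = DNA dye mix with DMSO and 100% = 100 µM mitoxantrone; hits displace the dye from DNA and so lower well fluorescence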
dCAG dye DR – DNA CAG dye complex inhibition, dose response counter-screen; AID 686960; DNA CAG/GTC duplex TO-PRO-1 dye displacement fluorescence; IC50, µM; 20% of 250 active; shares compounds with rCAG binder; in the data active = IC50 below about 10 µM
Starred values were filed as active, the others as inactive; i = inactive; ? = inconclusive; / = not tested or not shown. Compounds with a hit are over-represented: about 3.2% of the library has one in this group of screens.

SMILES | DAGLB inh | NadD inh | rCAG binder | bovine MsrA act | MsrA inh | DSG3 Ab inh | rCAG bind conf | dCAG dye counter | others
COc1ccc(-c2csc(Nc3ccc(S(=O)(=O)Nc4cc(C)on4)cc3)n2)cc1 | 4 | 9 | 73* | -6 | 1 | 85 | 72* | 36*
CCc1nnc(NC(=O)Nc2ccc(Cl)cc2)s1 | -2 | -2 | 39* | -6 | 0 | 98 | 9 | 12*
CCN(CC)c1ccc(/C=C2/C(=O)c3ccc(C(=O)O)cc3C2=O)cc1 | -100 | 6 | 55* | -3 | 0 | / | 82* | 48*
Cc1ccc(S(=O)(=O)N2[C@@H](c3ccc(C(C)(C)C)cc3)C(C(=O)O)=CC[C@H]2c2cccs2)cc1 | 14 | 5 | 81* | -7 | 1 | 110 | 73* | 34* | dCAG dye DR=9.5*
c1coc(-c2ccc3nncn3c2)c1 | / | 14 | 47* | -4 | 0 | / | 46* | 18* | dCAG dye DR=i
CCOC(=O)N1CCN(S(=O)(=O)c2ccc(C(=O)NNc3nc4c(C)cc(C)cc4s3)cc2)CC1 | / | 15 | 69* | -2 | 2 | / | 64* | 25*
O=C(O)c1ccc(CNS(=O)(=O)c2ccc3ccccc3c2)cc1 | 1 | -4 | 0 | -3 | 1 | / | / | /
Cc1cccc(NC(=O)/C(C#N)=C\c2cn(CC(=O)O)c3ccccc23)c1 | -1 | -5 | 2 | -4 | 1 | 92 | / | /
Cc1nn(-c2ccccc2)c(Cl)c1/C=C/C(=O)c1ccccc1 | -10 | -8 | / | -11 | / | 105 | / | /
Cc1ccc(C2C(C#N)=C(N)Oc3cc(N)ccc32)cc1 (stereo unspecified) | 2 | 2 | 21 | -4 | 0 | 102 | / | /
O=C(Nc1ccccc1Cl)c1cc(C2CCCCN2S(=O)(=O)c2ccc(F)cc2F)on1 (stereo unspecified) | / | -1 | 2 | -3 | 0 | / | / | /
O=c1ccc(=O)n(-c2ccccc2)[nH]1 | 1 | -2 | 2 | -4 | 1 | 110 | / | /
COc1ccc(C2(C(=O)Nc3ccc(S(=O)(=O)Nc4nc(C)cc(C)n4)cc3)CCCC2)cc1OC | 1 | 11 | 11 | -1 | 1 | 100 | / | /
O=C(Nc1nc2ccc(SC(F)F)cc2s1)c1ccc(NS(=O)(=O)c2ccc(F)c(F)c2)cc1 | 4 | 17 | 62* | -3 | 1 | 107 | 84* | 66*
COc1ccc([C@@H]2CC=C(C(=O)O)[C@H](c3cccc(Cl)c3)N2S(=O)(=O)c2ccc(C)cc2)cc1OC | 4 | 0 | 39* | 0 | 0 | 103 | 29 | 7.0*
COc1ccc(/C=N/NC(=O)c2ccccc2O)cc1Cn1cc([N+](=O)[O-])cn1 | 0 | 7 | 4 | -5 | 2 | 87 | / | /
COc1ccc2ccccc2c1C=Nn1c(-c2cc(-c3ccccc3)n[nH]2)n[nH]c1=S | / | / | 70* | / | / | / | 58* | 27*
O=C(O)c1[nH]c2ccc(Br)cc2c1CCN1C(=O)c2cccc([N+](=O)[O-])c2C1=O | 11 | 0 | 64* | -5 | 0 | 99 | 42* | 13*
CCCCCCCCN1C(=O)[C@@H](CC(=O)N2CCCC2)C[C@@]2(C(=O)OC)C1=C[C@H](COCc1ccccc1)O[C@@H]2C | / | / | -1 | / | / | / | / | /
CCCCC(=O)N(C)c1c(CC)nc2c(OCc3ccc(C(F)(F)F)cc3)cccn12 | / | 1 | -3 | 0 | -1 | / | / | /
COc1ccc(Cl)cc1NC(=O)CSc1nc(-c2ccccc2)cc(=O)[nH]1 | 5 | 9 | 43* | -4 | 1 | 115 | 68* | 30*
C[C@@H]1CN([C@@H](C)CO)S(=O)(=O)c2ccc(/C=C/c3ccccc3)cc2O[C@@H]1CN(C)Cc1ccc(C(=O)O)cc1 | 6 | 16 | 60* | -2 | 2 | / | 66* | 25*
CCOC(=O)C1=CCN(S(=O)(=O)c2cccc(Cl)c2)C1c1ccc(Cl)c(Cl)c1 (stereo unspecified) | / | / | 5 | / | 1 | / | / | /
Cc1ccc(-n2c(C)cc(/C=C3/C(=N)N4C(c5ccccc5)=CSC4=NC3=O)c2C)cc1 | 4 | 20 | 3 | -4 | 0 | / | / | /
CCCOc1ccc(C2C(C(=O)c3cc4ccccc4o3)=C(O)C(=O)N2c2cc(C)on2)cc1OC (stereo unspecified) | 13 | 18 | 40* | -3 | -1 | / | 76* | 42*
SMILES | DAGLB inh | NadD inh | rCAG binder | bovine MsrA act | MsrA inh | DSG3 Ab inh | rCAG bind conf | dCAG dye counter | others
COc1cc(OC)cc(C(=O)NNC(=O)c2cc3ccccc3cc2O)c1 | 12 | -2 | 30 | -2 | 0 | 102 | / | /
Cc1ccc(C)c(S(=O)(=O)NNC(=O)c2sc(NS(=O)(=O)c3ccccc3)nc2C)c1 | 0 | -1 | 47* | -9 | 1 | 106 | 31 | 6.4*
Cc1ccc(F)cc1NC(=O)c1ccc(NS(=O)(=O)c2ccc(Br)s2)cc1 | 3 | -2 | 41* | -5 | 1 | 91 | 38* | 11*
Cc1nc(CSc2nsc(/C=C/N(C)C)c2C#N)cs1 | -2 | 0 | 57* | -7 | -2 | 109 | 25 | 13*
O=C(N/N=C/c1c[nH]c2ccccc12)c1cccc([N+](=O)[O-])c1 | 1 | -2 | 1 | -6 | 3 | 100 | / | /
COc1ccc(C(=O)NCC2CCN(C(=O)C(=O)c3cccs3)CC2)cc1 | / | / | 1 | / | 1 | / | / | /
Cc1cc(/C=C2\SC(=S)NC2=O)c(C)n1C1CC1 | 10 | 20 | 36* | -5 | -1 | 101 | 23 | 7.1*
CC(C)C[C@H]1COc2cccc(F)c2S(=O)(=O)N1Cc1cn(CC2CCCCC2)nn1 | / | / | 4 | / | / | / | / | /
COc1ccc(C(=O)N2CCC(Oc3cccnc3)CC2)c(OC)c1 | / | / | 1 | / | / | / | / | /
COC(=O)C1=C(C)N(Cc2cccc(C(F)(F)F)c2)C(=NCc2ccc3c(c2)OCO3)NC1c1ccc(F)cc1 (stereo unspecified) | / | / | 12 | / | -1 | / | / | /
CCOC(=O)C1=C(C)Nc2ccccc2N/C1=N\S(=O)(=O)c1ccc(Cl)cc1 | 6 | -2 | 35* | -5 | 1 | ? | 27 | 4.9*
COC(=O)C1CN(Cc2ccccc2)CCS(=O)(=O)N1Cc1ccc(C)cc1 (stereo unspecified) | / | / | 3 | / | / | / | / | /
COC(=O)C1CN(Cc2cn(Cc3ccc(F)cc3)nn2)CCS(=O)(=O)N1Cc1ccc(C)cc1 (stereo unspecified) | / | / | 2 | / | / | / | / | /
CCCN(CCC)S(=O)(=O)c1ccc(C(=O)Nc2nnc(-c3cccc(OC)c3)o2)cc1 | 4 | 19 | 8 | 0 | 0 | 95 | / | /
O=C(Nc1sc(-c2ccccc2)cc1C(=O)O)c1ccccc1 | 10 | 1 | 85* | -4 | 4 | 87 | 73* | 34* | dCAG dye DR=i
CCOc1ccc(Cn2c(O)cc(=O)[nH]c2=O)cc1 | 3 | 6 | 47* | 8 | -1 | 99 | 12 | 4
C=CCN1C(=O)[C@@H](CC(=O)NCCc2ccccc2OC)[C@]2(C(=O)OC)CCCCC=C12 | / | / | 2 | / | / | / | / | /

Screening data: PubChem BioAssay, several laboratories
